CF NFkB block: cystic fibrosis NF-kB activation inhibition; inhibition, % at 5 µM; 360,000 compounds, 0.86% hits; KKLEB NF-kB-GFP reporter, PAF-induced, GFP fluorescence overnight;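 active = at least 50% inhibition at 5 µM, scaled per plate between neutral and stimulator controls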;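 also: PAF is a Pseudomonas aeruginosa culture filtrate used as stimulus; plate controls were PAF-stimulated DMSO wells for no effect and unstimulated DMSO wells for full effect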
HIF-2a block: blocks HIF-2a reporter activity; 786-0 RCC cells HIF-2a reporter, luciferase luminescence, overnight; inhibition, % at 18.8 µM; 360,000 compounds, 0.72% hits;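 active = inhibition of the luminescence signal of 40% or more relative to plate controls, in a single-dose primary screen at 18.75 µM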
KKLEB cytotox: reduces viability of KKLEB cystic fibrosis airway cells; KKLEB CF airway cells viability, ATPlite luminescence, overnight; stronger effect = lower value; cells stimulated with P. aeruginosa culture filtrate; activity change (cytotoxicity), % at 5 µM; 360,000 compounds, 0.36% hits; AID 602141;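 active = corrected activity change at or below -50% at 5 µM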
Shn3 3UTR inh: inhibitors of Schnurri-3 3'UTR reporter in osteoblasts | Clone20 osteoblast Shn3 3'UTR firefly luciferase, 24 h | inhibition, % at 12.5 µM | 360,000 compounds, 0.52% hits | AID 588674;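 active = mean inhibition of at least 75% with every replicate also reaching 75%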;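 also: 0% = median of neutral control wells and 100% = pilot-screen positive control compound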
EBV LMP1 NFkB: inhibitors of Epstein-Barr LMP1-induced NF-kappaB reporter | LMP1-induced NF-kappaB luciferase reporter cells, luminescence | inhibition, % at 12.5 µM | 350,000 compounds, 0.69% hits | AID 504558; in the data active = inhibition above about 41%;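 also: 0% = neutral control wells and 100% = reference inhibitor control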
Peg3 promoter: inhibitors of Peg3 promoter. HeLa PEG-Prom luciferase reporter, luminescence, overnight. AID 588405. 360,000 compounds, 1.7% hits. inhibition, % at 20 µM;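 active = inhibition of at least 50% at 20 µM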
CF NFkB inh conf: CF NF-kB inhibition confirmation, single concentration. shares compounds with CF NFkB block. KKLEB CF airway cells, PAF-induced NF-kB-GFP fluorescence, overnight. inhibition, % at 5 µM. 1,300 compounds, 64% hits; in the data active = inhibition above about 40%;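 also: stimulus PAF is a Pseudomonas aeruginosa filtrate and not platelet activating factor; plate controls were DMSO wells with stimulus for no effect and unstimulated DMSO wells for full effect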
* = called active by the depositor; i = inactive; . = not tested or not shown; ! = not active in a repeat. A selection: hits, their analogues and other compounds. The true share with any hit is near 2.9%.

SMILES	CF NFkB block	HIF-2a block	KKLEB cytotox	Shn3 3UTR inh	EBV LMP1 NFkB	Peg3 promoter	CF NFkB inh conf
NCC(O)COCCC12CC3CC(CC(C3)C1)C2 (stereo unspecified)	10	11	-4	3	3	-1	.
CCOC(=O)c1c(C)n(-c2ccc(F)cc2)c2ccc(O)cc12	12	16	-9	5	18	21	.
CCCCCCSc1cc(-c2nc3ccc(C)cn3c2NCc2ccccc2)ccc1OC	53*	-52	-3	-4	-16	50	30
COc1ccc2c(c1)c(C(C)=O)c(C)n2-c1ccc(C(C)=O)cc1	64*	10	-3	22	10	16	74*
CCn1c2ccccc2c2cc(/C=N/O)ccc21	72*	3	-9	14	21	-20	62*
Cc1ccccc1S(=O)(=O)Cc1ccc(C(=O)NCc2ccc(F)cc2)o1	-1	16	7	1	1	12	.
Cc1sc2nc(CSCC(=O)Nc3ccc(Cl)cc3F)[nH]c(=O)c2c1C	-12	9	11	8	3	13	.
CCC(CO)Oc1cc(NCc2ccc(C)c(C)c2)c2ncn(C(C)C)c2c1 (stereo unspecified)	52*	7	-11	80	-14	29	12
COc1ccc2[nH]c3c(c2c1)CC(C)NC3=O (stereo unspecified)	61*	13	-6	13	28	2	71*
O=C(CNC(=O)c1ccccc1F)NCc1cccnc1	4	-2	6	-8	-1	5	.
Nc1nnnn1/N=C/C=C/c1ccccc1	14	-106	-10	-18	-19	-89	.
N#CC(C#N)=C1SC(=Nc2ccccc2)C(=Nc2ccccc2)N1c1ccccc1	67*	-66	-42	37	-4	89*	79*
Cc1nn(-c2cccc(Cl)c2)c2nc(C(F)(F)F)[nH]c(=O)c12	54*	-1	-1	-15	14	42	44*
Cc1cn(-c2cc(C(=O)Nc3ccc(C)c(NC(=O)N4CCNC4=O)c3)cc(C(F)(F)F)c2)cn1	32	9	-9	4	14	8	.
Cc1ccnc(NC(=O)CCCOc2cc(=O)n(C)c3ccccc23)c1	71*	i	9	-155	-444	92*	76*
CCCOc1ccc(C(=O)OCCN(CC)CC)cc1N	75*	-15	4	-4	-1	5	16
Cc1cccc(N=NC(=S)NNc2cccc(C)c2)c1	29	-233	-29	-67	-35	-262	.
O=[N+]([O-])c1ccc(Sc2cccc3cccnc23)cc1	-6	-184	-12	-12	-8	-104	.
CC(C)N(c1ccccc1)c1ccc(NC(=O)[C@@H]2O[C@H](CO)[C@H](O)[C@H](O)[C@H]2O)cc1	14	10	-8	-3	.	10	.
CC(C)OC(=O)c1cccc(C(=O)Nc2cccc(NC(=O)c3cccc(C(=O)OC(C)C)n3)n2)n1	57*	12	-4	28	7	46	62*
Cc1cccc(NC(=O)c2nc[nH]c2C(=O)NCCCNC(=O)c2[nH]cnc2C(=O)Nc2cccc(C)c2)c1	64*	5	-25	9	-2	93*	79*
CC(=O)[C@@]1(O)CC[C@H]2[C@@H]3C[C@H](C)C4=CC(=O)CC[C@]4(C)[C@H]3CC[C@@]21C	54*	19	18	7	2	-7	-86
Cc1ccc2cc(/C=C/C(=O)c3ccco3)c(Cl)nc2c1	64*	-224	-31	-182	.	-165	-101
CCCCN(C(=O)c1ccc(N2CCCC2=O)cc1)c1c(N)n(Cc2ccccc2)c(=O)[nH]c1=O	58*	18	8	-11	10	-23	36
O=c1cc(-c2ccccc2Cl)oc2c([N+](=O)[O-])c(O)cc(O)c12	94*	-11	14	-3	17	98*	110*
SMILES	CF NFkB block	HIF-2a block	KKLEB cytotox	Shn3 3UTR inh	EBV LMP1 NFkB	Peg3 promoter	CF NFkB inh conf
CN(C)/C=C/C(=O)c1ccc2noc(-c3ccccc3)c2c1	57*	8	-4	-4	60*	4	82*
Cc1c(C=O)c2ccccn2c1C(=O)c1cccs1	-19	16	0	11	11	-11	.
Cc1ccc(NC(=O)/C=C/c2ccc([N+](=O)[O-])s2)cc1	-42	-58	7	16	-170	-72	.
COc1ccc(OC)c(N(CCN2C(=O)c3ccccc3C2=O)C(=O)CCl)c1	62*	8	-42	31	2	22	99*
CCC(=O)N(Cc1cc(=O)[nH]c2ccccc12)c1ccc(OC)cc1	-4	15	-4	8	-3	22	.
O=C(Cn1ncc(N2CCOCC2)c(Cl)c1=O)c1ccc(Cl)cc1	9	-45	-5	0	-16	-40	.
CC(C)C[C@H](CO)Nc1nc(Nc2cccc(Cl)c2)c2ncn(C(C)C)c2n1	61*	-13	-24	28	-11	37	76*
CC(C)C[C@@H](CN1CCCC1CN1C(=S)NC[C@@H]1Cc1ccc(O)cc1)N1C[C@H](Cc2ccc(O)cc2)N(CC2CCCCCC2)C1=S (stereo partly specified)	52*	-35	0	83	4	91*	61*
O=C(Nc1cccc(S(=O)(=O)N2CCCCC2)c1)Nc1ccc(Cl)cc1Cl	58*	-37	-46	15	-1	52*	67*
CC(C)CN1C(=O)CN(S(C)(=O)=O)CC1(C)C(=O)Nc1ccc2c(c1)OCCO2 (stereo unspecified)	.	-1	.	.	.	.	.
Clc1ccc(CSc2nnc(-c3ccncc3)o2)cc1	70*	-42	-5	2	4	-14	62*
Cc1ccc2c(=O)n3c(nc2c1)C(Cc1ccccc1)NC(=O)c1cc2ccccc2cc1-3 (stereo unspecified)	1	12	-12	10	6	25	.
COc1ccccc1OCCC(=O)OCC(=O)NCc1ccc(Cl)cc1	-4	15	2	-15	0	10	.
COc1ccc(S(=O)(=O)N(C)C[C@H]2Oc3cc(Br)ccc3S(=O)(=O)N([C@H](C)CO)C[C@H]2C)cc1	27	13	-15	-6	-6	20	.
N#Cc1ccsc1NC(=O)c1ccc(Cl)c([N+](=O)[O-])c1	50*	-105	-25	-36	-9	-164	68*
CCN1CCN(Cc2ccc(NC(=O)c3ccc(C)c(NC(=O)N4CCNC4=O)c3)cc2C(F)(F)F)CC1	50*	3	-1	7	47*!	0	60*
O=C(NCc1ccc(F)cc1)C(c1ccccc1)N(C(=O)c1csnn1)c1ccccc1 (stereo unspecified)	61*	24	3	15	-1	40	17
Cc1ccc(C(O)c2ncc(-c3cccc(C(F)(F)F)c3)[nH]2)cc1 (stereo unspecified)	10	-6	9	4	.	12	.
CCSC1(SCC)N=C(N)C2(C#N)C(c3ccc(OC)c(OC)c3OC)C12C#N (stereo unspecified)	79*	35	-17	-20	15	30	35

Screening results deposited in PubChem by several laboratories.
